Assay results: PubChem BioAssay (EPA / NIEHS)
Activity calls are given as the source filed them. Rule for the calls: active = hit-call score of the fitted dose curve at least 0.9, where 1 is the maximum; inactive = score below 0.9.

biological target: Transcription factor Sp1 (Homo sapiens) (UniProt P08047); assay: ATG_Sp1_CIS: Attagene CIS-FACTORIAL HepG2 Assay for human Specificity Protein 1 (Sp1) (AID 2282961); settings: HepG2 Sp1 cis-reporter transcription, actives raise or lower the signal
Protocol: ATG_CIS is a cell-based, multiplexed-readout assay that uses HepG2, a human liver cell line, with measurements taken at 24 hours after chemical dosing in a 24-well plate.ATG_Sp1_CIS is one of 52 assay component(s) measured or calculated from the ATG_CIS assay. It is designed to make measurements of mRNA induction, a form of inducible reporter, as detected with fluorescence intensity signals by Reverse transcription polymerase chain reaction (RT-PCR) and Capillary electrophoresis technology.Data from the assay component ATG_Sp1_CIS was analyzed into 1 assay endpoint. This assay endpoint, ATG_Sp1_CIS, was analyzed with bidirectional fitting relative to DMSO as the negative control and baseline of activity. Using a type of inducible reporter, measures of mRNA for gain or loss-of-signal activity can be used to understand the reporter gene at the transcription factor-level as they relate to the gene SP1. Furthermore, this assay endpoint can be referred to as a primary readout, because this assay has produced multiple assay endpoints where this one serves a reporter gene function. To generalize the intended target to other relatable targets, this assay endpoint is annotated to the dna binding intended target family, where the subfamily is zinc finger.
Human liver HepG2 cells are transiently transfected with multiple reporter transcription units (MRTUs) in 6-well plates using FuGene 6 reagent (Roche; 3 ml FuGene/1 mg DNA). The MRTU constructs are regulated by a cis-regulating element (promoter). […] A major difference between the CIS and TRANS system is that in CIS activities of endogenous TFs are measured, whereas the TRANS assay evaluates changes in activities of exogenous, chimeric NR-Gal4 proteins. […] At the end of 24 hour incubation, total RNA was isolated using TriZol reagent (Invitrogen). The isolated RNA is then reverse-transcribed using oligo(dT) primer and Mo-MLV reverse transcriptase (Invitrogen) with DNAse I (Ambion) treatment for 30 min. The one-tenth of the produced cDNA was amplified by PCR using Taq DNA polymerase (Invitrogen) and two reporter sequence-specific primers. The PCR products were fluorescently labeled by primer extension with 6-arboxyfluorescein (6-FAM) 5'-labeled reporter sequence-specific primer (2 min at 95 C, 20 s at 68 C and 10 min at 72 C) and these products were digested with 5U of HpaI (New England Biolabs) for 2h at 37 C. The fragments were purified using Qiaquick PCR columns (Qiagen), analyzed on an ABI 3130xL genetic analyzer (Applied Biosystems) with peak positions identified by using a set of X-rhodamine (ROX)-labeled MapMarker1000 molecular weight standards (BioVentures). The raw capillary electrophoresis data was processed using Attagraph software (Attagene).

Sequence of Transcription factor Sp1 (Homo sapiens) (P08047 whole entry, looked up): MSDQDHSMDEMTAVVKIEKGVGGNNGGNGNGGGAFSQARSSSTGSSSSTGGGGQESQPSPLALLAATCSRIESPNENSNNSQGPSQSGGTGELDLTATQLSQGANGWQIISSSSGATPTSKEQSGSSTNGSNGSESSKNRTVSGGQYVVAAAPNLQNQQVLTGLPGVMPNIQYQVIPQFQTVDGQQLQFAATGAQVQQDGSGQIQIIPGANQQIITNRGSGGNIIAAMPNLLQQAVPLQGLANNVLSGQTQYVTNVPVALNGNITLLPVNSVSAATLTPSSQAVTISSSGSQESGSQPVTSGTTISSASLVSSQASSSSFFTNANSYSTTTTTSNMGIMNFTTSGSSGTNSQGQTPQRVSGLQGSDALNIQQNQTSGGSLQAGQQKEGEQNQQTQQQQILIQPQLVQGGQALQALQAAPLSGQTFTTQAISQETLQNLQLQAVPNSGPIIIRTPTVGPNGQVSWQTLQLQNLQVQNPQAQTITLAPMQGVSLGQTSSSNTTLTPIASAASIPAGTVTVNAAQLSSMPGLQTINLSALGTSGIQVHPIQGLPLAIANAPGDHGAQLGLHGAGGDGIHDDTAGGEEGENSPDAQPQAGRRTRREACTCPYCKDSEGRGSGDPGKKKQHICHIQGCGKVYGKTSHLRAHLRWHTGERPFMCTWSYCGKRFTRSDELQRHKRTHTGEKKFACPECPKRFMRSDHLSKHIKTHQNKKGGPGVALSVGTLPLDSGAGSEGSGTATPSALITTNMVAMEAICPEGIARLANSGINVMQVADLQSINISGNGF

Structure (SMILES)	outcome	AC50
Clc1ccc(Sc2cc(Cl)c(Cl)cc2Cl)cc1	inactive	
CC1=NN(c2cc(Cl)c(S(=O)(=O)O)cc2Cl)C(=O)C1N=Nc1ccc(S(=O)(=O)O)cc1 (stereo not given)	inactive	
CCCCCCCCCC/C=C/C1CC(=O)OC1=O (stereo not given)	inactive	
CCCCCCC(O)CCCCCCCCCCC(=O)OC (stereo not given)	inactive	
O=C1NC(=O)C2CC=CCC12 (stereo not given)	inactive	
CCCCCCC1CCCC(=O)O1 (stereo not given)	inactive	
CCC(C)=NO	inactive	
F[B-](F)(F)F	inactive	
CCCCCCCCCCC1CO1 (stereo not given)		154 µM (active)
C/C=C(\C)C(=O)OCC/C=C\CC	inactive	
CCO[Si](OCC)(OCC)c1ccccc1	inactive	
CC(=O)c1nccs1	inactive	
CC(C)CC(=O)CC(C)CC(C)C (stereo not given)	inactive	
CCCCCCOC(=O)CCCCCCCC(=O)OCCCCCC	inactive	
CCCOCCC	inactive	
CNC[C@H](O)[C@@H](O)[C@H](O)[C@H](O)CO	inactive	
CC/C=C\CC/C=C/C(OCC)OCC	inactive	
CC/C=C\CCCCCO	inactive	
CC(=O)CCc1ccccc1	inactive	
CCc1cc(C(N)=S)ccn1	inactive	

Structure (SMILES)	outcome	AC50
COc1ccccc1OCC(O)CO (stereo not given)	inactive	
Oc1ccc(Oc2ccccc2)cc1	inactive	
Cc1cc(C)c(S(=O)(=O)O)cc1N=Nc1cc(S(=O)(=O)O)c2ccccc2c1O	inactive	
O=C(O)/C=C\C(=O)O	inactive	
O=C1NC(=O)[C@@H]2CC=CC[C@H]12	inactive	
CC(C)(C)NC(=O)[C@@H]1CN(Cc2cccnc2)CCN1C[C@@H](O)C[C@@H](Cc1ccccc1)C(=O)N[C@H]1c2ccccc2C[C@H]1O	inactive	
CCCCNC(N)=O	inactive	
CC/C=C\CC1=C(C)CCC1=O	inactive	
Nc1nnc(-c2ccc([N+](=O)[O-])o2)o1	inactive	
C=C1CC[C@H]2C[C@@H]1C2(C)C	inactive	
C=C(C)C(=O)OCC1CCCO1 (stereo not given)	inactive	
CN(C)CCC(c1ccc(Cl)cc1)c1ccccn1 (stereo not given)	inactive	
C[Si](C)(C)O[Si](C)(C)O[Si](C)(C)C	inactive	
CCC(C)NC(N)=O (stereo not given)	inactive	
NC(=O)c1ccc(N)cc1	inactive	
CCC(=O)OCc1ccc(OC)cc1	inactive	
CCOc1ccc2c(c1)C(C)CC(C)(C)N2 (stereo not given)	inactive	
CCCCOC(=O)COc1ccc(Cl)cc1Cl	inactive	
O=C(Oc1ccccc1)c1ccccc1	inactive	
O=[N+]([O-])c1ccc2nc[nH]c2c1	inactive	
